Molecules are shown by their SMILES. Among all 5,500 compounds or so, about 2,000 (36%) were called active. Inconclusive results (about 18%) are left out. The list shows a part of the results. A number with no mark means an inactive call. Rule as the data show it: active = normalized growth mostly below about 0.91 (no sharp cut-off); inconclusive = no clear call, values can overlap the other calls; inactive = mostly above about 0.92.

This experiment in a line: chemical genetic growth profiling, strain panel (AID 1159580).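 Also: tested at 20 µM; growth read once vehicle control cultures reached saturation at 30 °C; 1 = growth at the plate median or of vehicle wells; lower values mean less growth of the strain.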 The note with it: S. cerevisiae deletion strains, growth OD.
The mark [1] stands for this setting: locus YAL040C, strain CLN3, active compounds read low.
Setting [2] is: locus YCL061C, strain MRC1 (second series), active compounds read low.
Where [3] appears, read: locus YDR150W, strain NUM1, active compounds read low.
[4] abbreviates: locus YDR363W, strain ESC2, active compounds read low.
Where [5] appears, read: locus YER002W, strain NOP16, active compounds read low.
Where [6] appears, read: locus YGR078C, strain PAC10, active compounds read low.
[7] abbreviates: locus YGR229C, strain SMI1, active compounds read low.
Setting [8] is: locus YJR075W, strain HOC1, active compounds read low.
[9] abbreviates: locus YMR263W, strain SAP30, active compounds read low.
Setting [10] is: locus YMR307W, strain GAS1, active compounds read low.
Setting [11] is: locus YNL128W, strain TEP1, active compounds read low.
The mark [12] stands for this setting: locus YNL175C, strain NOP13, active compounds read low.
Setting [13] is: locus YNL197C, strain WHI3, active compounds read low.
The mark [14] stands for this setting: locus YNL224C, strain SQS1, active compounds read low.
[15] abbreviates: locus YNL322C, strain KRE1, active compounds read low.
[16] abbreviates: locus YOR083W, strain WHI5 (second series), active compounds read low.
[17] abbreviates: locus YPL241C, strain CIN2, active compounds read low.
Setting [18] is: locus YAL013W, strain DEP1, active compounds read low.
Setting [19] is: locus YNL153C, strain GIM3, active compounds read low.
[20] abbreviates: locus YPL055C, strain LGE1, active compounds read low.

In the case of `N#C/C(=C\c1ccc(O)c(O)c1)C(=O)NCCc1ccccc1`, the normalized growth reads like this: under setting [1], 0.986; under setting [2], 0.987; under setting [3], 0.988; under setting [4], 1; under setting [5], 0.995; under setting [6], 1.01. The normalized growth under setting [7] was 0.952; the normalized growth under setting [8] is 0.99; the normalized growth under setting [9] is 1; the normalized growth under setting [10] is 1.01; the normalized growth under setting [11] was 0.999; the normalized growth under setting [12] was 1. The normalized growth is 1 under setting [13]; 0.998 under setting [14]; 1 under setting [15]; 0.994 under setting [16]; 0.996 under setting [17].
Take `COc1cc(/C=C(\C#N)C(=O)c2ccc(O)c(O)c2)cc(I)c1O`: the normalized growth by setting is: under setting [18], 1.02; under setting [1], 1.03; under setting [2], 1.02; under setting [4], 1.02; under setting [5], 1; under setting [7], 0.971. The normalized growth by setting is: under setting [9], 1.02; under setting [10], 1.03; under setting [11], 1.01; under setting [19], 1.02; under setting [12], 0.984; under setting [13], 1.04. Also, the normalized growth under setting [14] is 1, the normalized growth under setting [15] is 1.03 and the normalized growth under setting [16] is 1.02.
Turning to `CC(C)(C)c1cc(C=C(C#N)C#N)cc(C(C)(C)C)c1O`, the normalized growth by setting is: under setting [1], 0.965; under setting [2], 1.01; under setting [3], 1.01; under setting [4], 1.03; under setting [5], 1.02; under setting [7], 1.02. Moreover, the normalized growth was 0.999 under setting [10]; 0.973 under setting [11]; 0.821 under setting [19]; 0.943 under setting [12]; 0.884 (active) under setting [13]; 0.931 under setting [14]. The normalized growth reads like this: under setting [16], 0.85 (active); under setting [17], 1.
Consider `N#CC(C#N)=Cc1cc(O)c(O)c(O)c1`, for which the normalized growth was 0.951 under setting [1]; 0.998 under setting [2]; 0.988 under setting [3]; 1 under setting [4]; 0.996 under setting [5]; 0.97 under setting [7]. The normalized growth is 0.996 under setting [9]; 0.995 under setting [10]; 0.986 under setting [11]; 0.975 under setting [19]; 1.01 under setting [12]; 1.01 under setting [13]. In addition, the normalized growth runs as follows: under setting [14], 0.999; under setting [16], 0.995; under setting [17], 0.999.
As to `COc1cc(C=C(C#N)C#N)cc(O)c1O`, the normalized growth under setting [18] is 1.01; the normalized growth under setting [1] is 0.941; the normalized growth under setting [2] was 0.979; the normalized growth under setting [4] is 0.997; the normalized growth under setting [5] is 1; the normalized growth under setting [6] is 0.982. The normalized growth was 0.993 under setting [9]; 0.993 under setting [10]; 0.968 under setting [11]; 0.972 under setting [12]; 0.978 under setting [13]; 0.969 under setting [14]. Besides, the normalized growth is 0.997 under setting [16] and 1.01 under setting [20].
With `N#C/C(=C\c1ccc(O)c(O)c1)C(=O)NCCCNC(=O)/C(C#N)=C/c1ccc(O)c(O)c1`, the normalized growth runs as follows: under setting [1], 0.994; under setting [2], 1.01; under setting [4], 0.999; under setting [5], 0.987; under setting [6], 0.992; under setting [7], 0.758 (active). Further, the normalized growth under setting [10] is 0.982; the normalized growth under setting [12] was 1.01; the normalized growth under setting [13] is 0.988; the normalized growth under setting [14] is 1; the normalized growth under setting [15] is 0.981; the normalized growth under setting [16] is 1.01. Besides, the normalized growth under setting [17] was 0.997.
For the compound `COc1cc(/C=C(\C#N)C(N)=S)cc(OC)c1OC`, the normalized growth was 0.979 under setting [18]; 1.02 (locus YBR229C, strain ROT2, active compounds read low); 1 (locus YCL061C, strain MRC1, active compounds read low); 0.943 (locus YDL101C, strain DUN1, active compounds read low); 0.943 (locus YDL134C, strain PPH21, active compounds read low); 0.961 under setting [3]. The normalized growth was 0.674 (active) (locus YEL061C, strain CIN8, active compounds read low); 0.977 under setting [6]; 0.476 (active) (locus YHR030C, strain SLT2, active compounds read low); 0.986 (locus YHR087W, strain rtc3, active compounds read low); 0.942 (locus YJL187C, strain SWE1, active compounds read low); 0.986 (locus YJR043C, strain POL32, active compounds read low). The normalized growth is 0.983 under setting [8]; 0.71 (active) (locus YKL190W, strain CNB1, active compounds read low); 0.854 (locus YLR039C, strain RIC1, active compounds read low); 1.01 (locus YLR058C, strain SHM2 (second series), active compounds read low); 0.377 (active) (locus YLR085C, strain ARP6, active compounds read low); 0.832 (locus YLR262C, strain YPT6, active compounds read low). Also, the normalized growth runs as follows: (locus YML094W, strain GIM5, active compounds read low) 0.86 (active); (locus YMR219W, strain ESC1, active compounds read low) 1.02; under setting [9], 0.982; under setting [10], 1.15; under setting [19], 0.989; (locus YNL298W, strain CLA4 (second series), active compounds read low) 0.886. Besides, the normalized growth is 0.987 under setting [15]; 0.761 (active) (locus YNR030W, strain Alg12, active compounds read low); 0.966 under setting [20]; 0.558 (active) under setting [17]; 0.756 (locus YPR135W, strain CTF4, active compounds read low).
For the compound `N#CC(C#N)=Cc1ccc(O)c(O)c1`, the normalized growth is 1 under setting [18]; 1.01 under setting [1]; 1 under setting [2]; 0.998 under setting [3]; 1.02 under setting [4]; 0.992 under setting [5]. The normalized growth under setting [7] was 0.982; the normalized growth under setting [8] is 0.959; the normalized growth under setting [10] was 0.988; the normalized growth under setting [12] was 0.998; the normalized growth under setting [13] was 0.995; the normalized growth under setting [14] was 0.998. In addition, under setting [16], the normalized growth is 1.03.

The values are drawn from PubChem BioAssay AID1159580 (chemical genetic matrix, 2015).
